{"source": "PubChem BioAssay (EPA / NIEHS)", "note": "Values joined by “and” are separate entries in the source; they are usually repeats but may differ in a detail not shown here. Equal values may be shown once. Where a structure was tested more than once in an assay, its records may differ in their call. Active and inactive are the calls of the source. The calls were made as follows: active = hit-call score of the fitted dose curve at least 0.9, where 1 is the maximum; inconclusive = response in the unintended direction; inactive = score below 0.9."}
{"test_system": "rat CYP2B1, gene 24300", "test": "NVS_ADME_rCYP2B1: NovaScreen (NVS) CYP450-related Enzyme Activity (ADME) Assay for rat CYP2B1 (AID 2283117)", "method_in_brief": "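Cell-free fluorescence enzyme assay, recombinant rat CYP2B1, 0.75 h after dosing. Single-concentration duplicates at 10 uM preceded concentration series (max 20 uM) for actives; acetonitrile as negative-control baseline.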"}
{"compound": "CCCCOC(=O)c1ccccc1C(=O)OCCCC", "AC50": "2.31 µM (active)", "outcome": "inactive"}
{"compound": "CCNc1nc(Cl)nc(NC(C)C)n1", "outcome": "inactive"}
{"compound": "COc1ccc(C(c2ccc(OC)cc2)C(Cl)(Cl)Cl)cc1", "outcome": "inactive"}
{"compound": "OC(c1ccc(Cl)cc1)(c1cncnc1)c1ccccc1Cl", "note": "(centres undefined)", "AC50": "1.17 µM (active)"}
{"compound": "CCCC1COC(Cn2cncn2)(c2ccc(Cl)cc2Cl)O1", "note": "(centres undefined)", "AC50": "799 nM (active) and 409 nM (active)"}
{"compound": "N#CC(CCc1ccc(Cl)cc1)(Cn1cncn1)c1ccccc1", "note": "(centres undefined)", "AC50": "0.0692 µM (active)"}
{"compound": "CN(C)C(=S)SSC(=S)N(C)C", "AC50": "2.11 µM (active)"}
{"compound": "CCOP(=S)(OCC)SCn1c(=O)oc2cc(Cl)ccc21", "AC50": "0.708 µM (active)"}
{"compound": "CC1COC(Cn2cncn2)(c2ccc(Oc3ccc(Cl)cc3)cc2Cl)O1", "note": "(centres undefined)", "AC50": "0.552 µM (active)"}
{"compound": "CCCN(CCC)c1c([N+](=O)[O-])cc(S(N)(=O)=O)cc1[N+](=O)[O-]", "AC50": "7.63 µM (active)"}
{"compound": "O=C(Nc1ccccc1)Nc1ccnc(Cl)c1", "AC50": "6.41 µM (active)"}
{"compound": "CCON=C(CC)C1=C(O)CC(c2c(C)cc(C)cc2C)CC1=O", "note": "(centres undefined)", "outcome": "inactive"}
{"compound": "CCOC(=O)CC(SP(=S)(OC)OC)C(=O)OCC", "note": "(centres undefined)", "AC50": "3.83 µM (active)"}
